Our source for the inhibition values is PubChem BioAssay AID1952 (The Scripps Research Institute Molecular Screening Center, 2009).

Molecules are shown by their SMILES. Out of some 2,400 compounds screened, about 1,200 (50%) were called active. No stated cut-off is given here; in the data, active means inhibition above about 24%; inactive means the rest. So high a share suggests a set chosen from earlier hits. A selection follows.

The target in this experiment is Neuropeptides B/W receptor type 1 (Homo sapiens) (UniProt P48145). In words: blockers of human NPBW1 receptor – cell-based, fluorescence, single concentration, confirmation (AID 1952).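 Further: stimulated with the GPR7 agonist NPW; 0% = agonist plus vehicle and 100% = vehicle alone without agonist.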 The following applies: GPR7-expressing cells, calcium fluorescence antagonist mode; at 4.4 µM; hits give high values.
Neuropeptides B/W receptor type 1 (Homo sapiens), sequence (P48145 whole entry, looked up): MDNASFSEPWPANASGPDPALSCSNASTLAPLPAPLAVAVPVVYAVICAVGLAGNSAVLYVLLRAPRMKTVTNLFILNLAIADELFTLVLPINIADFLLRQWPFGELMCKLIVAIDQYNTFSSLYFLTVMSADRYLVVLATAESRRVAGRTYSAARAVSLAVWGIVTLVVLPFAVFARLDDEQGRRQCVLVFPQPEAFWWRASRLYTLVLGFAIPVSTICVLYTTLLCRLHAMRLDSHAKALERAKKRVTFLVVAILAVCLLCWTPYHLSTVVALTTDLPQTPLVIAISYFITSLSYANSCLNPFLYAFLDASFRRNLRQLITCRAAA
The inhibition is the relative decrease from the control value, in per cent. Take `CCc1ccc(N(C(=O)c2csnn2)C(C(=O)NC2CCCCC2)c2ccncc2)cc1` (stereo not given): the inhibition is 34.2% (active). On to `CN(c1ccccc1)S(=O)(=O)c1ccc(C(=O)NCCc2ccccc2)cc1`, for which the inhibition is 24.1% (active).

As for `COCCCNC(=S)N1CCN(c2nc(-c3cccc(OC)c3)cs2)CC1`, the inhibition was 19% (inactive). As for `N=c1c2c(-c3ccccc3)c(-c3ccccc3)n(Cc3ccccc3)c2ncn1CCCO`, the figure is 26.6% (active). Regarding `COc1cc(OC)c(-n2cc(-c3ccc(Cl)cc3)[nH]c2=O)cc1Cl`, the inhibition is 60.4% (active). As for `O=C(CCc1ccccc1)Nc1ccc(NC(=O)C2CC2)nc1`, the figure is 17.6% (inactive); as for `CCN1/C(=C\c2ccc3ccccc3[n+]2CC)Sc2cc(C)ccc21`, 49.3% (active); as for `O=C(Nc1ccc2c(c1)OCO2)C1CC(c2c(F)cccc2Cl)=NO1` (stereo not given), 8.85% (inactive).

As for `Cc1ccccc1NC(=S)NC(=O)Cc1ccc(Cl)cc1`, the inhibition was 70.5% (active). `COc1ccc(C(CCNCc2ccccc2F)c2ccc(F)cc2)cc1` (stereo not given): the inhibition is 47.2% (active). As for `COc1ccccc1CNC(=O)COc1ccc(C)nc1[N+](=O)[O-]`, the figure is 2.95% (inactive); as for `CCc1c(C)nc2c(-c3ccccc3)c(C)nn2c1Nc1ccc(NC(C)=O)cc1`, 4.93% (inactive). For the molecule `CN(C)CCCN(C(=O)c1ccc(S(=O)(=O)N2CCCCCC2)cc1)c1nc2ccc(Br)cc2s1`, the inhibition is 70.5% (active).

`OC(CNCC1CCCO1)Cn1c2ccc(Br)cc2c2cc(Br)ccc21` (stereo not given): the inhibition is 78.3% (active). Take `CCOc1ccc(C(=O)NC(=S)Nc2ccc(N3CCOCC3)c(Cl)c2)cc1[N+](=O)[O-]`: the inhibition is -6.59% (inactive).

As to `Oc1cccc(/C=N/Nc2ccc(Cl)nn2)c1O`, the inhibition is 4.11% (inactive). Take `Cc1ccccc1CN1C[C@@H]2C[C@@H](c3cn(C)nc3-c3ccccc3)N3CCC[C@@]23C1=O`: the inhibition is 21.9% (inactive). As for `N=c1n(CCc2ccccc2)c2ccccc2n1Cc1ccccc1F`, the figure is 36.4% (active).

Consider `CC1(C)CC(CNCCC(c2ccc(F)cc2)c2ccco2)CCO1` (stereo not given), for which the inhibition is 12.5% (inactive). With `COc1ccc(NS(=O)(=O)c2ccc(NC(=S)NC(=O)CC(C)C)cc2)cc1`, the inhibition is 35.8% (active). As to `COc1cccc(CNCCc2c[nH]c3ccccc23)c1OCc1ccccc1F`, the inhibition is 61.5% (active).

For `Nc1nnc(SCC(=O)Nc2ccc3nc(SCC(=O)Nc4ccccc4)sc3c2)s1`, the inhibition was 59.8% (active).

In the case of `S=C(NCCc1ccccc1)Nc1ccccc1`, the inhibition is 1.82% (inactive). Consider `COc1cc(NC(=O)CN2C(=O)NC(C)(c3ccc(OC(F)F)cc3)C2=O)cc(OC)c1OC` (stereo not given), for which the inhibition was 23.2% (inactive).

`O=C(CSc1nnc(-c2ccco2)o1)NCC(=O)c1ccccc1`: the inhibition is -14.8% (inactive). As for `Cc1ccc(C(=O)C[n+]2cc(-c3ccccc3)n3c2CCCCC3)cc1`, the inhibition was 27.9% (active). Turning to `O=C(Cc1ccc(Cl)cc1)NC(=S)Nc1ccccc1O`, the inhibition was 84.5% (active). On to `CCCCCCCCCCOC(=O)Cn1c(COc2cccc(OC)c2)[n+](C)c2ccccc21`, for which the inhibition is 78.9% (active). Take `Cc1ccc(SCc2cc(=O)[nH]c(N3CCCCC3)n2)cc1`: the inhibition is -9.2% (inactive). For the molecule `CCOc1ccc(Cn2nnc(C(=O)NCc3ccccc3)c2N)cc1`, the inhibition was 52.4% (active). With `CS(=O)(=O)Nc1cccc(C2=NN(S(=O)(=O)c3ccccc3)C(c3cccs3)C2)c1` (stereo not given) the figure was 22.3% (inactive); with `CCOc1ncccc1C(=O)NCCc1ccc(OC)cc1`, 15% (inactive); with `Cc1cccc(NC(=O)c2cccc(C(=O)Nc3cccc(C)c3C)n2)c1C`, 37.8% (active). Take `O=C(Nc1nc(-c2ccc3c(c2)OCO3)cs1)c1ccncc1`: the inhibition is 55.1% (active). As for `Clc1ccc(C2CC(c3cccs3)n3ncnc3N2)cc1Cl` (stereo not given), the figure is 31.9% (active); as for `CS(=O)(=O)N(CC(O)Cn1c2ccccc2c2ccccc21)c1cccc2ccccc12` (stereo not given), 45% (active). As to `CC(C(=O)N1CCN(c2ccccc2F)CC1)c1ccc([N+](=O)[O-])cc1` (stereo not given), the inhibition was 42.2% (active). In the case of `Clc1ccc(-c2cc(C3CCNCC3)[nH]n2)c(Cl)c1`, the inhibition was 34.3% (active). As for `COCCN(Cc1cc2cc3c(cc2nc1Cl)OCO3)C(=O)c1cccc(C)c1`, the inhibition is -7.71% (inactive). With `COc1ccccc1N1CCN(c2ncnc3sc(C)c(-c4ccccc4)c23)CC1`, the inhibition is 37.2% (active).

For `COc1ccccc1N(C(=O)Cn1nnc2ccccc21)C(C(=O)NCc1ccco1)c1ccc(C)o1` (stereo not given), the inhibition is 22.8% (inactive). With `O=C(CN1C(=O)/C(=C/c2ccccc2F)Sc2ccccc21)NCc1cccnc1`, the inhibition was -18% (inactive).

As for `Cc1ccccc1CN1C(=O)c2ccccc2Sc2ccc(C(=O)NCCCN3CCOCC3)cc21`, the inhibition was 42.4% (active). With `Cc1ccccc1Nc1nnc(SCC(=O)c2cc3ccccc3o2)s1`, the inhibition was 3.71% (inactive).

For `Cc1cc(Cl)ccc1OCCCC(=O)Nc1cccc(-n2cnnn2)c1`, the inhibition was 27.4% (active). With `Cc1ccc(NC(=S)N(CCCN2CCC(C)CC2)Cc2ccco2)cc1` the figure was 0.61% (inactive).

With `O=[N+]([O-])c1ccc(N(CCO)Cc2ccccc2)c([N+](=O)[O-])c1`, the inhibition is 23.3% (inactive). Regarding `O=C(NCCCN1CCN(c2ccc(F)cc2)CC1)Nc1ccc([N+](=O)[O-])cc1`, the inhibition is 41.9% (active).

In the case of `O=C(NC(=O)c1ccccc1)Nc1ccccc1O`, the inhibition is 12.2% (inactive). With `Fc1ccc(-c2ccc(-c3nn4c(-c5ccco5)nnc4s3)o2)cc1`, the inhibition is 8.54% (inactive). Consider `Cc1ccc(S(=O)(=O)n2cnc3ccccc32)c(C)c1`, for which the inhibition is -4.27% (inactive). Turning to `Cc1cc2c(cc1C)N(Cc1ccccc1)C1=NCCCN12`, the inhibition is 20.8% (inactive).

Consider `CCc1ccc2nc(N(CCCN(C)C)C(=O)c3ccc4c(c3)OCCO4)sc2c1`, for which the inhibition is 40% (active).

With `Cc1cccc(-c2nc3ccc(C(=O)NCCN4CCN(C)CC4)cc3nc2-c2cccc(C)c2)c1`, the inhibition was 41.8% (active).

As for `O=C(CN1CCN(C(=S)NC2CCCC2)CC1)Nc1ccc(Oc2ccccc2)cc1`, the inhibition was 28.6% (active). For the molecule `CCN(CC)CCOCCOc1ccc(Cl)c2ccccc12`, the inhibition is 20.8% (inactive). Regarding `COc1ccc(C)cc1NC(=O)NCCCCc1ccccc1`, the inhibition is 4.53% (inactive). As to `COc1ccc(C(=O)CSc2nnc(COc3ccccc3)n2Cc2ccco2)cc1`, the inhibition was 19% (inactive).

For `O=C(NCCNc1ccc([N+](=O)[O-])cc1Cl)c1ccccc1F`, the inhibition was 18.8% (inactive). With `CCc1ccc(OCC2c3cc(OC)c(OC)cc3CCN2C(C)=O)cc1` (stereo not given), the inhibition was 30% (active).
